The record followed here is paper PMC5540273 (PLoS ONE, 2017).

Structures are written as SMILES.

Holding throughout (conditions): concentration: 1 μM, replicates: in singlicate; n = 1
In experiment [1] the test system is PRKX.
Experiment [2] has as its system PRP4.
Experiment [3] relates to T1, PYK2.
T1 construct: gene PTK2B

In experiment [4] the test system is QSK.
The test system of experiment [5] is RAF1.
Experiment [6] deals with RET.
Experiment [7] has as its system RIOK1.
In experiment [8] the test system is RIOK2.
In experiment [9] the test system is RIOK3.
For experiment [10], the system named is RIPK1.
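Further: KINOMEscan kinase panel screen.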

For `COc1cc(OC)cc(-c2cc3cnc(N)nc3nc2NC(=O)NC(C)(C)C)c1`, the “%Inh” value was found to be 5% in [1]; 0% in experiment [2]; 4% in experiment [3]; 0% in experiment [4]; 0% in experiment [5]; 32% in [6]. Further, the “%Inh” value is 8% in experiment [7], 0% in experiment [8], 45% in [9] and 0% in [10].
On to `CCC(=O)c1c(-c2ccccc2)c2cc(Cl)ccc2c(=O)n1Cc1ccc(C(=O)O)cc1`, for which the “%Inh” value in experiment [1] was 0%; in experiment [2], 0%; in [3], 0%; in experiment [4], 0%; in experiment [5], 26%; in [6], 0%. For the same compound, the “%Inh” value in [7] is given as 6%; in experiment [8], 0%; in experiment [9], 23%; in [10], 0%.
Turning to `Cn1c(=O)c(F)c(Nc2ccc(I)cc2F)c2c(=O)n(OC[C@H](O)CO)cnc21`, the “%Inh” value in experiment [1] was 0%; in experiment [2], 0%; in experiment [3], 17%; in experiment [4], 0%; in experiment [5], 37%; in experiment [6], 11%. Moreover, the “%Inh” value in [7] amounted to 5%; in experiment [8], 0%; in experiment [9], 23%; in experiment [10], 0%.
For the compound `Cl.c1ccc(Cn2cnc3cc(Nc4ncnc5ccccc45)ccc32)cc1` [GW272142], the “%Inh” value in [1] was found to be 31%; in [2], 28%; in experiment [3], 10%; in [4], 0%; in experiment [5], 3%; in experiment [6], 3%. The “%Inh” value in [7] worked out at 35%; in experiment [8], 0%; in experiment [9], 38%; in experiment [10], 8%.
Turning to `Cl.NS(=O)(=O)c1cccc(Nc2cc(-c3ccc(F)cc3)n[nH]2)c1` [GW824645], the “%Inh” value worked out at 0% in experiment [1]; 0% in experiment [2]; 0% in experiment [3]; 0% in [4]; 10% in [5]; 0% in [6]. Moreover, the “%Inh” value in experiment [7] is reported as 0%; in experiment [8], 0%; in experiment [9] it was 11%; in experiment [10], 0%.
For the compound `O=C(NCCNc1ccnc(Nc2ccc(F)cc2)n1)Nc1ccc2c(c1)OCO2` [GSK1379882], the “%Inh” value is on record as 30% in [1]; 47% in experiment [2]; 9% in [3]; 0% in [4]; 5% in experiment [5]; 0% in [6]. Moreover, the “%Inh” value in experiment [7] is 15%; in [8], 0%; in experiment [9], 15%; in experiment [10], 25%.
In the case of `Cc1cccc(-c2nc(Nc3ccc4c(cnn4C)c3)c3ccccc3n2)n1` [GW876731], the “%Inh” value came out at 0% in [1]; 0% in experiment [2]; 0% in experiment [3]; 0% in experiment [4]; 29% in [5]; 4% in experiment [6]. Also, the “%Inh” value in experiment [7], in experiment [8], in [9] and in [10] was 0% in each case.
Consider `C[C@@H]1CC[C@H](C(=O)NC2CCCCC2)CN1c1cc(-c2ccc3c(N)n[nH]c3c2)nc(N)n1` [GSK2291363], for which the “%Inh” value in experiment [1] is 84%; in experiment [2], 26%; in [3], 24%; in experiment [4], 7%; in experiment [5] it was 16%; in experiment [6], 53%. Besides, the “%Inh” value in experiment [7] worked out at 96.1%; in [8], 22%; in experiment [9], 93.7%; in experiment [10], 22%.
Consider `Cc1cccc(-c2cc(-c3c[nH]nc3-c3ccccn3)ccn2)c1` [GW679395], for which the “%Inh” value in experiment [1] came out at 12%; in experiment [2], 22%; in [3] it was 0%; in [4], 3%; in experiment [5] it was 3%; in [6] it was 48%. The “%Inh” value in experiment [7] is on record as 6%; in experiment [8] it was 0%; in experiment [9], 0%; in experiment [10], 0%.
For `CC(C)(C)c1ccc(C(=O)Nc2cn3cc(-c4ccccc4)ccc3n2)cc1`, the “%Inh” value in experiment [1] is listed as 3%; in [2], 19%; in experiment [3], 0%; in experiment [4], 0%; in experiment [5], 0%; in experiment [6] it was 0%. For the same compound, the “%Inh” value is given as 2% in experiment [7], 14% in experiment [8], 22% in experiment [9] and 0% in [10].
Turning to `Cc1nnc(-c2ccc(C)c(-c3ccc(C(=O)O)cc3)c2)o1` [GW608005], the “%Inh” value was 0% in experiment [1]; 8% in experiment [2]; 0% in experiment [3]; 0% in experiment [4]; 0% in experiment [5]; 2% in [6]. In addition, the “%Inh” value in experiment [7] is on record as 15%; in experiment [8], 19%; in experiment [9], 0%; in experiment [10], 5%.
As for `CCC(=O)c1c(-c2ccccc2)c2cc(Cl)ccc2c(=O)n1Cc1cc(S(C)(=O)=O)n(CCC(C)(C)O)n1`, the “%Inh” value in experiment [1] worked out at 30%; in experiment [2], 0%; in experiment [3], 0%; in experiment [4] it was 8%; in experiment [5], 14%; in experiment [6], 14%. Besides, the “%Inh” value in [7] is reported as 8%; in experiment [8], 42%; in experiment [9], 0%; in experiment [10] it was 20%.
For the compound `COc1cc2ncn(-c3cc(OCc4ccncc4)c(C(N)=O)s3)c2cc1OC` [GSK336313], the “%Inh” value is reported as 7% in experiment [1]; 20% in experiment [2]; 0% in [3]; 0% in experiment [4]; 7% in experiment [5]; 4% in [6]. Further, the “%Inh” value came out at 31% in experiment [7], 6% in experiment [8], 12% in experiment [9] and 46% in [10].
In the case of `OCCCNc1nccc(-c2c(-c3cccc(C(F)(F)F)c3)nn3cc(C(F)(F)F)ccc23)n1` [GW630813], the “%Inh” value is reported as 0% in [1]; 17% in experiment [2]; 5% in experiment [3]; 0% in experiment [4]; 0% in experiment [5]; 11% in experiment [6]. Further, the “%Inh” value was found to be 38% in [7], 0% in experiment [8], 14% in experiment [9] and 0% in [10].
Regarding `CCc1ccc(-c2ccc3c(c2)-c2nn(C)cc2S(=O)(=O)N3C)cc1`, the “%Inh” value in experiment [1] stood at 0%; in [2], 27%; in experiment [3], 0%; in [4], 0%; in experiment [5], 19%; in experiment [6] it was 16%. Also, the “%Inh” value in experiment [7] is reported as 15%; in experiment [8] it was 0%; in experiment [9] it was 0%; in [10] it was 12%.
In the case of `Nc1nccc2scc(-c3ccc4c(c3)CCN4C(=O)Cc3ccccc3)c12` [GSK2576924], the “%Inh” value in experiment [1] worked out at 14%; in experiment [2] it was 13%; in experiment [3] it was 0%; in [4], 0%; in experiment [5] it was 5%; in [6] it was 11%. The “%Inh” value is listed as 13% in experiment [7], 6% in [8], 11% in [9] and 71% in experiment [10].
Take `O=C(Nc1n[nH]c2nc(-c3ccccc3)c(Br)cc12)C1CC1` [SB-708998]: the “%Inh” value in experiment [1] stood at 0%; in experiment [2] it was 3%; in experiment [3], 0%; in [4] it was 0%; in experiment [5] it was 14%; in [6] it was 74%. Further, the “%Inh” value in experiment [7] came out at 35%; in experiment [8] it was 17%; in experiment [9], 24%; in [10], 48%.
